Data on 10 molecules can be found in PubChem BioAssay (NCI).

About 79,000 compounds went through this panel and 15% of them were active in at least one assay; those are over-represented in the sample as a whole. Values without a mark were called inactive. Activity calls are given as the source filed them. Rule as the data show it: active = growth inhibition above about 70%; inactive = the rest.

A short description of assay [1]: NCI Yeast Anticancer Drug Screen. Data for the rad50 strain (AID 155).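 Also: 0% = growth of vehicle-only cultures of the same strain.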 The conditions noted are these: S. cerevisiae rad50 strain growth inhibition, active compounds read high. A digest of the protocol: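 A DNA repair-deficient yeast mutant serves as the test organism; compound-induced growth inhibition is calculated against vehicle-treated cells.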
Assay [2] is described as follows: NCI Yeast Anticancer Drug Screen. Data for the mec2-1 strain (AID 157). The conditions noted are these: S. cerevisiae mec2-1 strain, active compounds read high. A digest of the protocol: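 Strain: mec2-1 (DNA repair/cell cycle alteration). Compound exposure, then growth measured; inhibition expressed relative to vehicle.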
Assay [3] in a line: NCI Yeast Anticancer Drug Screen. Data for the sgs1 mgt1 strain (AID 161).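 Also: 0% = growth of cultures given vehicle only.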 The conditions noted are these: S. cerevisiae sgs1 mgt1 strain, active compounds read high. An outline of the steps:
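Genetically altered yeast, compound exposure, growth inhibition relative to vehicle.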

The nature of assay [4]: NCI Yeast Anticancer Drug Screen. Data for the cln2 rad14 strain (AID 165).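 Also: 0% = growth equal to vehicle treated cultures.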 The conditions noted are these: S. cerevisiae cln2 rad14 strain, active compounds read high. A digest of the protocol: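 Compounds are applied to the cln2 rad14 yeast strain, and growth is then compared with that of vehicle-treated cultures to give inhibition.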
A short description of assay [5]: NCI Yeast Anticancer Drug Screen. Data for the bub3 strain (AID 167). The conditions noted are these: S. cerevisiae bub3 mutant strain, active compounds read high. An outline of the steps:
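Inhibition values come from growth of compound-treated mutant yeast normalised to vehicle-treated controls.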

Assay [6] in a line: NCI Yeast Anticancer Drug Screen. Data for the mlh1 rad18 strain (AID 175). The conditions noted are these: S. cerevisiae mlh1 rad18 strain growth inhibition, active compounds read high. A digest of the protocol: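 Read-out is yeast growth inhibition, calculated against vehicle-only controls. The compound was applied to a strain engineered with DNA damage repair alterations.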
Setting [7] is: at 5.0 µM (retest, dose inferred, filed as 0.5).
Setting [8] is: at 50.0 µM (retest, dose inferred, filed as 5.0).

Consider `CN1CSC(=S)N(Cc2ccccc2)C1`, for which the growth inhibition in assay [1] (setting [7]) was 20%; in assay [1] (setting [8]) it was 78% (active); in assay [1] (at 50.0 µM), 73.6% (active); in assay [2] (setting [7]), -5%; in assay [2] (setting [8]), 76% (active); in assay [2] (at 50.0 µM) it was 87.8% (active). For the same molecule, the growth inhibition in assay [3] (setting [7]) is 15%; in assay [3] (setting [8]) it was 67%; in assay [3] (at 50.0 µM), 86.6% (active); in assay [4] (setting [7]), 19%; in assay [4] (setting [8]), 41%; in assay [4] (at 50.0 µM), 21.2%. Moreover, the growth inhibition in assay [5] (setting [7]) was 25%; in assay [5] (setting [8]) it was 90% (active); in assay [5] (at 50.0 µM), 88.3% (active); in assay [6] (setting [7]) it was -2%; in assay [6] (setting [8]), 89% (active); in assay [6] (at 50.0 µM), 75.3% (active).

Take `Nc1ccc(-c2ccc(N)c(S(=O)(=O)O)c2)cc1S(=O)(=O)O`: the growth inhibition was 4% in assay [1] (setting [7]); 2% in assay [1] (setting [8]); -11.9% in assay [1] (at 50.0 µM); 4% in assay [2] (setting [7]); 12% in assay [2] (setting [8]); -9% in assay [2] (at 50.0 µM). The growth inhibition in assay [3] (setting [7]) is 5%; in assay [3] (setting [8]) it was 3%; in assay [3] (at 50.0 µM), 7.85%; in assay [4] (setting [7]) it was 9%; in assay [4] (setting [8]) it was 24%; in assay [4] (at 50.0 µM), 49%. Besides, the growth inhibition is 6% in assay [5] (setting [7]); 15% in assay [5] (setting [8]); 33.2% in assay [5] (at 50.0 µM); 13% in assay [6] (setting [7]); 6% in assay [6] (setting [8]); -21.8% in assay [6] (at 50.0 µM).

For the molecule `S=C1SCN(Cc2cccs2)CN1Cc1cccs1`, the growth inhibition was 58% in assay [1] (setting [7]); 95% (active) in assay [1] (setting [8]); 71.2% (active) in assay [1] (at 50.0 µM); 42% in assay [2] (setting [7]); 96% (active) in assay [2] (setting [8]); 71.5% (active) in assay [2] (at 50.0 µM). In addition, the growth inhibition in assay [3] (setting [7]) is 55%; in assay [3] (setting [8]) it was 99% (active); in assay [3] (at 50.0 µM) it was 77.7% (active); in assay [4] (setting [7]), 23%; in assay [4] (setting [8]), 73% (active); in assay [4] (at 50.0 µM) it was 30.4%. The growth inhibition in assay [5] (setting [7]) was 37%; in assay [5] (setting [8]) it was 91% (active); in assay [5] (at 50.0 µM) it was 80.7% (active); in assay [6] (setting [7]), 63%; in assay [6] (setting [8]), 96% (active); in assay [6] (at 50.0 µM), 74.7% (active).

In the case of `Nc1nc(N)c2cc(Sc3cccc(C(F)(F)F)c3)ccc2n1`, the growth inhibition was 21% in assay [1] (setting [7]); 77% (active) in assay [1] (setting [8]); 68.5% in assay [1] (at 50.0 µM); 18% in assay [2] (setting [7]); 75% (active) in assay [2] (setting [8]); 53% in assay [2] (at 50.0 µM). Further, the growth inhibition in assay [3] (setting [7]) is 15%; in assay [3] (setting [8]), 97% (active); in assay [3] (at 50.0 µM) it was 79.1% (active); in assay [4] (setting [7]) it was 22%; in assay [4] (setting [8]), 26%; in assay [4] (at 50.0 µM), 87.7% (active). Also, the growth inhibition in assay [5] (setting [7]) was 17%; in assay [5] (setting [8]), 74% (active); in assay [5] (at 50.0 µM), 23.9%; in assay [6] (setting [7]) it was 22%; in assay [6] (setting [8]) it was 93% (active); in assay [6] (at 50.0 µM), 88.8% (active).

As for `O=C1C=CC(=O)c2c(O)c(CO)c(CO)c(O)c21`, the growth inhibition in assay [1] (setting [7]) was 28%; in assay [1] (setting [8]), 95% (active); in assay [1] (at 50.0 µM) it was 75.4% (active); in assay [2] (setting [7]), 27%; in assay [2] (setting [8]), 96% (active); in assay [2] (at 50.0 µM), 84.4% (active). Moreover, the growth inhibition in assay [3] (setting [7]) was 28%; in assay [3] (setting [8]) it was 94% (active); in assay [3] (at 50.0 µM), 51%; in assay [4] (setting [7]), 24%; in assay [4] (setting [8]) it was 84% (active); in assay [4] (at 50.0 µM), 15.5%. Besides, the growth inhibition in assay [5] (setting [7]) was 40%; in assay [5] (setting [8]) it was 98% (active); in assay [5] (at 50.0 µM) it was 74.2% (active); in assay [6] (setting [7]), 30%; in assay [6] (setting [8]), 96% (active).

Take `CN1CCC(CN2c3ccccc3Sc3ccccc32)C1` (centres undefined): the growth inhibition in assay [1] (setting [7]) is 2%; in assay [1] (setting [8]) it was 16%; in assay [1] (at 50.0 µM) it was 38.5%; in assay [2] (setting [7]), 2%; in assay [2] (setting [8]) it was -27%; in assay [2] (at 50.0 µM), -22.9%. In addition, the growth inhibition in assay [3] (setting [7]) is -8%; in assay [3] (setting [8]) it was 11%; in assay [3] (at 50.0 µM), 21.1%; in assay [4] (setting [7]) it was -17%; in assay [4] (setting [8]) it was -1%; in assay [4] (at 50.0 µM), 51.2%. Also, the growth inhibition in assay [5] (setting [7]) was 26%; in assay [5] (setting [8]) it was 6%; in assay [5] (at 50.0 µM) it was 19.4%; in assay [6] (setting [7]), 11%; in assay [6] (setting [8]), 16%; in assay [6] (at 50.0 µM) it was 32.2%.

As to `CCCCCCCCCCCC[n+]1ccc2ccccc2c1`, the growth inhibition was 97% (active) in assay [1] (setting [7]); 99% (active) in assay [1] (setting [8]); 99.6% (active) in assay [1] (at 50.0 µM); 99% (active) in assay [2] (setting [7]); 100% (active) in assay [2] (setting [8]); 99.7% (active) in assay [2] (at 50.0 µM). For the same molecule, the growth inhibition in assay [3] (setting [7]) was 98% (active); in assay [3] (setting [8]), 99% (active); in assay [3] (at 50.0 µM), 99.2% (active); in assay [4] (setting [7]) it was 98% (active); in assay [4] (setting [8]), 100% (active); in assay [4] (at 50.0 µM) it was 98.1% (active). Moreover, the growth inhibition in assay [5] (setting [7]) is 99% (active); in assay [5] (setting [8]) it was 99% (active); in assay [5] (at 50.0 µM) it was 99.5% (active); in assay [6] (setting [7]), 98% (active); in assay [6] (setting [8]) it was 100% (active); in assay [6] (at 50.0 µM), 99.5% (active).

For `CCCCCC[C@@H](O)C/C=C\CCCCCCCC(=O)OCCOC`, the growth inhibition in assay [1] (setting [7]) was -4%; in assay [1] (setting [8]) it was 2%; in assay [1] (at 50.0 µM), 24.9%; in assay [2] (setting [7]) it was -3%; in assay [2] (setting [8]) it was 26%; in assay [2] (at 50.0 µM), 5.4%. For the same molecule, the growth inhibition is -6% in assay [3] (setting [7]); 24% in assay [3] (setting [8]); 4.2% in assay [3] (at 50.0 µM); 2% in assay [4] (setting [7]); -4% in assay [4] (setting [8]); 77.2% (active) in assay [4] (at 50.0 µM). The growth inhibition was -5% in assay [5] (setting [7]); 86% (active) in assay [5] (setting [8]); 12.6% in assay [5] (at 50.0 µM); 0% in assay [6] (setting [7]); 13% in assay [6] (setting [8]); 34.1% in assay [6] (at 50.0 µM).

In the case of `Cn1c(COC(=O)NC2CCCCC2)c(COC(=O)NC2CCCCC2)c2ccc3cc(Cl)c(Cl)cc3c21`, the growth inhibition in assay [1] (setting [7]) is 8%; in assay [1] (setting [8]) it was 31%; in assay [1] (at 50.0 µM) it was 18.1%; in assay [2] (setting [7]), -5%; in assay [2] (setting [8]), 8%; in assay [2] (at 50.0 µM) it was 23.2%. For the same molecule, the growth inhibition in assay [3] (setting [7]) is -3%; in assay [3] (setting [8]) it was 29%; in assay [3] (at 50.0 µM), 56.5%; in assay [4] (setting [7]) it was 15%; in assay [4] (setting [8]) it was 12%; in assay [4] (at 50.0 µM), 49.2%. Also, the growth inhibition in assay [5] (setting [7]) was 15%; in assay [5] (setting [8]), 30%; in assay [5] (at 50.0 µM), 72.7% (active); in assay [6] (setting [7]) it was 9%; in assay [6] (setting [8]), 11%; in assay [6] (at 50.0 µM), 21.8%.

Take `O=[N+]([O-])/C(=C/c1ccccc1)c1ccccc1`: the growth inhibition is 99% (active) in assay [1] (setting [7]); 99% (active) in assay [1] (setting [8]); 99.6% (active) in assay [1] (at 50.0 µM); 100% (active) in assay [2] (setting [7]); 99% (active) in assay [2] (setting [8]); 99.7% (active) in assay [2] (at 50.0 µM). The growth inhibition in assay [3] (setting [7]) is 99% (active); in assay [3] (setting [8]) it was 97% (active); in assay [3] (at 50.0 µM) it was 99.7% (active); in assay [4] (setting [7]), 99% (active); in assay [4] (setting [8]) it was 99% (active); in assay [4] (at 50.0 µM), 98.7% (active). Further, the growth inhibition in assay [5] (setting [7]) was 100% (active); in assay [5] (setting [8]) it was 99% (active); in assay [5] (at 50.0 µM), 99.5% (active); in assay [6] (setting [7]), 99% (active); in assay [6] (setting [8]), 99% (active); in assay [6] (at 50.0 µM), 99.5% (active).
